Among the test systems are SR leukemia; RPMI-8226 leukemia; OVCAR-8 ovarian; OVCAR-5 ovarian; OVCAR-4 ovarian; SK-OV-3 ovarian; IGROV1 ovarian; OVCAR-3 ovarian; HS 578T breast; NCI/ADR-RES ovarian; T-47D breast; BT-549 breast; MDA-MB-435 melanoma; SW-620 colon; MCF7 breast; HCT-116 colon; HCC-2998 colon; KM12 colon.
What all share (assay): NCI-60 one-dose screen, 48 h (100 = growth as untreated, 0 = no growth, -100 = all killed)
What all share (details): 10 µM unless noted

These results are taken from PubChem BioAssay (NCI).

This is part of a sample that, as a whole, favours compounds with a hit. Of some 83,000 tested, about 20% had one in any assay.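 Results are percent growth after 48 hours of single-concentration exposure. 100 means growth as in untreated cells, lower positive values show inhibition; negative values down to -100 show cell death.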 Values without a mark were called inactive. Active and inactive are the calls of the source. The calls were made as follows: active = growth percent below 10; inactive = the rest.

On to `O=C1/C(=C/c2ccccc2)CN(C(=O)C(Cl)Cl)C/C1=C\c1ccccc1`, for which the growth was -4.98% (active) in the test on SR leukemia; -25.6% (active) in the test with RPMI-8226 leukemia; 10.7% with OVCAR-8 ovarian; 31.7% in the test with OVCAR-5 ovarian; 29.7% in the test with OVCAR-4 ovarian; 90.2% in the test with SK-OV-3 ovarian. Moreover, the growth is -25.1% (active) with IGROV1 ovarian; -52.7% (active) in the test with OVCAR-3 ovarian; 4.17% (active) in the test on HS 578T breast; 13.5% in the test on NCI/ADR-RES ovarian; 17.2% in the test on T-47D breast; -5.59% (active) with BT-549 breast. Moreover, the growth was -50.2% (active) with MDA-MB-435 melanoma; -49% (active) with SW-620 colon; -39% (active) in the test with MCF7 breast; -70.7% (active) in the test with HCT-116 colon; -59.6% (active) in the test with HCC-2998 colon; -61.8% (active) in the test on KM12 colon.

As for `C=CCOc1ccc(/C=C2\SC(=S)N(CCc3ccc(O)cc3)C2=O)cc1`, the growth is 38.6% in the test with SR leukemia; 76.8% with RPMI-8226 leukemia; 97.5% with OVCAR-8 ovarian; 110% in the test on OVCAR-5 ovarian; 86.5% with OVCAR-4 ovarian; 115% with SK-OV-3 ovarian. The growth in the test on IGROV1 ovarian is 59.4%; in the test with OVCAR-3 ovarian, 100%; in the test on HS 578T breast it was 95%; with NCI/ADR-RES ovarian, 98.9%; in the test on T-47D breast, 82.8%; in the test on BT-549 breast it was 93.6%. Besides, the growth in the test with MDA-MB-435 melanoma is 77.5%; in the test with SW-620 colon, 88.9%; in the test on MCF7 breast it was 86.5%; in the test on HCT-116 colon, 99.6%; in the test on HCC-2998 colon it was 114%; in the test on KM12 colon, 91.5%.

As for `CCCCCCCCCCCCC[C@H](O)C[C@H](O)[C@H](C)N`, the growth is -35.7% [1.25 µM] (active) in the test on SR leukemia; 33.2% [1.25 µM] in the test with RPMI-8226 leukemia; 89.7% [1.25 µM] with OVCAR-8 ovarian; 86.1% [1.25 µM] with OVCAR-5 ovarian; 123% [1.25 µM] in the test with OVCAR-4 ovarian; 125% [1.25 µM] in the test with SK-OV-3 ovarian. In addition, the growth is 133% [1.25 µM] in the test with IGROV1 ovarian; 103% [1.25 µM] in the test with OVCAR-3 ovarian; 117% [1.25 µM] in the test with HS 578T breast; 85.9% [1.25 µM] with NCI/ADR-RES ovarian; 122% [1.25 µM] with T-47D breast; 107% [1.25 µM] with BT-549 breast. Also, the growth with MDA-MB-435 melanoma was 116% [1.25 µM]; in the test on SW-620 colon it was 99.9% [1.25 µM]; in the test on MCF7 breast it was 104% [1.25 µM]; with HCT-116 colon it was 83.1% [1.25 µM]; in the test with HCC-2998 colon, 26.7% [1.25 µM]; with KM12 colon it was 116% [1.25 µM].

As for `CCCCC1=C(Br)C(=O)c2nc(C)ccc2C1=O`, the growth in the test on SR leukemia is 21.8%; in the test on RPMI-8226 leukemia it was 58.5%; in the test on OVCAR-8 ovarian it was 88.3%; with OVCAR-5 ovarian, 102%; in the test with OVCAR-4 ovarian it was 75.5%; in the test with SK-OV-3 ovarian, 95%. For the same compound, the growth with IGROV1 ovarian is 83.9%; with OVCAR-3 ovarian, 48.5%; with HS 578T breast it was 90.9%; with NCI/ADR-RES ovarian it was 100%; in the test with T-47D breast it was 65.7%; in the test with BT-549 breast, 90%. Further, the growth in the test on MDA-MB-435 melanoma is 102%; in the test with SW-620 colon it was 60.2%; with MCF7 breast, 82.1%; in the test on HCT-116 colon it was 42.7%; with HCC-2998 colon, 108%; with KM12 colon it was 98.7%.

Turning to `c1cc(NCCCCN2CCOCC2)c2ccc3c(ccc4c(NCCN5CCOCC5)ccnc43)c2n1`, the growth with SR leukemia is -7.92% (active); in the test with RPMI-8226 leukemia, 98.2%; in the test on OVCAR-8 ovarian it was 79.2%; in the test on OVCAR-5 ovarian it was 111%; with OVCAR-4 ovarian it was 91.5%; in the test on SK-OV-3 ovarian, 101%. The growth in the test on IGROV1 ovarian is 65.6%; in the test on OVCAR-3 ovarian it was 105%; in the test on HS 578T breast, 88.6%; with NCI/ADR-RES ovarian it was 88.1%; in the test on T-47D breast it was 94.9%; in the test with BT-549 breast, 103%. The growth with MDA-MB-435 melanoma is 98.5%; in the test on SW-620 colon it was -16.5% (active); in the test on MCF7 breast, 58.5%; in the test with HCT-116 colon, 48.4%; with HCC-2998 colon, 87.8%; in the test with KM12 colon, 92.1%.

In the case of `CCOC(=O)c1cnn(-c2ccc(S(N)(=O)=O)cc2)c1N`, the growth with SR leukemia was 95.5%; in the test on RPMI-8226 leukemia it was 94.1%; in the test on OVCAR-8 ovarian it was 102%; with OVCAR-5 ovarian, 89.2%; with OVCAR-4 ovarian, 103%; in the test on SK-OV-3 ovarian it was 104%. Further, the growth in the test with IGROV1 ovarian is 97.9%; in the test with OVCAR-3 ovarian it was 134%; with HS 578T breast, 110%; in the test with NCI/ADR-RES ovarian, 96.1%; with T-47D breast it was 103%; in the test with BT-549 breast, 96%. The growth is 109% with MDA-MB-435 melanoma; 110% with SW-620 colon; 95.2% with MCF7 breast; 94.4% in the test with HCT-116 colon; 115% with HCC-2998 colon; 122% in the test on KM12 colon.

As for `COC(=O)c1nc(-c2ccc(C)cc2)oc1Sc1ccc(C)cc1`, the growth with SR leukemia was 76.1%; with RPMI-8226 leukemia, 81.4%; in the test on OVCAR-8 ovarian, 98.5%; in the test with OVCAR-5 ovarian, 97.8%; in the test with OVCAR-4 ovarian it was 101%; in the test on SK-OV-3 ovarian, 92.1%. Moreover, the growth is 110% in the test on IGROV1 ovarian; 108% with OVCAR-3 ovarian; 108% in the test on HS 578T breast; 108% with NCI/ADR-RES ovarian; 72.9% in the test on T-47D breast; 101% with BT-549 breast. Besides, the growth is 103% in the test with MDA-MB-435 melanoma; 103% with SW-620 colon; 93.7% in the test on MCF7 breast; 99.4% in the test on HCT-116 colon; 110% in the test on HCC-2998 colon; 98.6% in the test with KM12 colon.
